Reference: PubChem BioAssay AID1159580 (chemical genetic matrix, 2015)
“And” between values parts separate entries of the source, which are not always exact repeats. Identical values can stand only once. Out of some 5,500 compounds screened, about 2,000 (36%) were called active. Another 18% or so got no clear call; they are omitted. Rule as the data show it: active = normalized growth mostly below about 0.91 (no sharp cut-off); inconclusive = no clear call, values can overlap the other calls; inactive = mostly above about 0.92. The list shows a part of the results.

Assay: chemical genetic growth profiling, strain panel (AID 1159580);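 also: tested at 20 µM; growth read once vehicle control cultures reached saturation at 30 °C; 1 = growth at the plate median or of vehicle wells; lower values mean less growth of the strain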
Conditions: S. cerevisiae deletion strains, growth OD

Measured: normalized growth

C#CCCCCCCCCCCCC(O)CC(O)CO (configuration not stated)
0.999 (inactive) and 0.85 (active): locus YHR030C, strain SLT2, stronger effect = lower value
1.03 (inactive) and 0.819 (active): locus YJL095W, strain BCK1, stronger effect = lower value
active: locus YHR079C, strain IRE1, stronger effect = lower value 0.782
inactive: locus YAL013W, strain DEP1, stronger effect = lower value 1 | locus YAL021C, strain ccr4, stronger effect = lower value 0.979 | locus YAL026C, strain drs2, stronger effect = lower value 0.992 | locus YAL030W, strain snc1, stronger effect = lower value 0.99 | locus YBL061C, strain skt5, stronger effect = lower value 0.987 | locus YBR009C, strain hhf1, stronger effect = lower value 0.991 | locus YBR021W, strain FUR4, stronger effect = lower value 0.974 | locus YBR023C, strain chs3, stronger effect = lower value 0.983 | locus YBR171W, strain sec66, stronger effect = lower value 0.999 | locus YBR229C, strain ROT2, stronger effect = lower value 1 | locus YBR231C, strain swc5, stronger effect = lower value 0.993 | locus YBR279W, strain paf1, stronger effect = lower value 0.995 | locus YCL011C, strain gbp2, stronger effect = lower value 0.988 | locus YCL016C, strain dcc1, stronger effect = lower value 0.97 | locus YCL029C, strain bik1, stronger effect = lower value 1.01 | locus YCL061C, strain MRC1, stronger effect = lower value 0.979 | locus YCL069W, strain vba3, stronger effect = lower value 0.992 | locus YCR088W, strain abp1, stronger effect = lower value 0.985 | locus YDL005C, strain med2, stronger effect = lower value 0.974 | locus YDL035C, strain GPR1, stronger effect = lower value 0.984 | locus YDL040C, strain nat1, stronger effect = lower value 0.988 | locus YDL074C, strain BRE1, stronger effect = lower value 0.988 | locus YDL101C, strain DUN1, stronger effect = lower value 1.01 | locus YDL134C, strain PPH21, stronger effect = lower value 0.995 | locus YDL185W, strain tfp1, stronger effect = lower value 1.01 | locus YDL192W, strain arf1, stronger effect = lower value 1 | locus YDR001C, strain nth1, stronger effect = lower value 0.982 | locus YDR069C, strain doa4, stronger effect = lower value 0.994 | locus YDR101C, strain arx1, stronger effect = lower value 0.987 | locus YDR137W, strain rgp1, stronger effect = lower value 0.986 | locus YDR150W, strain NUM1, stronger effect = lower value 0.999 | locus YDR159W, strain sac3, stronger effect = lower value 1 | locus YDR162C, strain NBP2, stronger effect = lower value 1.03 | locus YDR195W, strain ref2 0.986 | locus YDR297W, strain sur2, stronger effect = lower value 0.988 | locus YDR318W, strain mcm21, stronger effect = lower value 1.01 | locus YDR334W, strain swr1, stronger effect = lower value 0.991 | locus YDR335W, strain msn5, stronger effect = lower value 0.988 | locus YDR388W, stronger effect = lower value 0.999 | locus YDR392W, strain spt3, stronger effect = lower value 0.877 | locus YDR502C, strain sam2, stronger effect = lower value 1 | locus YEL003W, strain gim4, stronger effect = lower value 0.98 | locus YEL037C, strain rad23, stronger effect = lower value 0.995 | locus YEL061C, strain CIN8 (second series), stronger effect = lower value 0.986 | locus YEL061C, strain CIN8, stronger effect = lower value 0.997 | locus YER015W, strain faa2, stronger effect = lower value 0.972 | locus YER016W, strain bim1, stronger effect = lower value 0.989 | locus YER110C, stronger effect = lower value 1 | locus YER111C, strain swi4, stronger effect = lower value 0.971 | locus YER155C, strain BEM2 (second series), stronger effect = lower value 0.953 | locus YER155C, strain BEM2, stronger effect = lower value 1.01 | locus YER167W, strain BCK2, stronger effect = lower value 0.998 | locus YFR010W, strain ubp6, stronger effect = lower value 0.993 | locus YGL078C, strain dbp3, stronger effect = lower value 1.02 | locus YGL086W, strain mad1, stronger effect = lower value 1.01 | locus YGL167C, strain pmr1, stronger effect = lower value 0.983 | locus YGL173C, strain kem1, stronger effect = lower value 0.983 | locus YGL227W, strain vid30, stronger effect = lower value 0.993 | locus YGL240W, strain doc1, stronger effect = lower value 1 | locus YGL248W, strain PDE1, stronger effect = lower value 0.997 | locus YGL253W, strain hxk2, stronger effect = lower value 0.991 | locus YGR078C, strain PAC10, stronger effect = lower value 0.981 | locus YGR135W, strain pre9, stronger effect = lower value 0.992 | locus YGR229C, strain SMI1, stronger effect = lower value 1.07 | locus YGR252W, strain gcn5, stronger effect = lower value 0.993 | locus YHR013C, strain ard1, stronger effect = lower value 0.939 | locus YHR027C, strain rpn1, stronger effect = lower value 0.984 | locus YHR079C, strain IRE1 (second series), stronger effect = lower value 1 | locus YHR094C, strain hxt1, stronger effect = lower value 1.01 | locus YHR129C, strain ARP1, stronger effect = lower value 0.996 | locus YHR142W, strain chs7, stronger effect = lower value 0.96 | locus YHR200W, strain rpn10, stronger effect = lower value 1.01 | locus YIL066C, strain RNR3, stronger effect = lower value 0.983 | locus YIL073C, strain SPO22, stronger effect = lower value 1.03 | locus YIL125W, strain kgd1, stronger effect = lower value 1.03 | locus YIR030C, strain dcg1, stronger effect = lower value 1 | locus YJL092W, strain hpr5, stronger effect = lower value 0.98 | locus YJL095W, strain BCK1 (second series), stronger effect = lower value 0.985 | locus YJL115W, strain asf1, stronger effect = lower value 0.968 | locus YJL129C, strain trk1, stronger effect = lower value 0.963 | locus YJL134W, strain LCB3, stronger effect = lower value 1.03 | locus YJL154C, strain vps35, stronger effect = lower value 0.976 | locus YJL164C, strain tpk1, stronger effect = lower value 0.982 | locus YJL166W, strain qcr8, stronger effect = lower value 0.98 | locus YJL168C, strain set2, stronger effect = lower value 1.01 | locus YJL187C, strain SWE1 (second series), stronger effect = lower value 0.992 | locus YJL187C, strain SWE1, stronger effect = lower value 0.979 | locus YJR043C, strain POL32, stronger effect = lower value 0.989 | locus YJR066W, strain TOR1, stronger effect = lower value 0.835
